The test system of one test is Klebsiella pneumoniae. To be noted: Concentration 32 ug.mL-1;; ASSAY_TEST Inhibition of Bacterial Growth; detection method Absorption (OD600); MEDIA CAMHB; plate type 384well; NBS; CORNING #3640; time 18 hr.
The test system of another test is Candida albicans. The conditions noted are these: Concentration 32 ug.mL-1; ASSAY_TEST Inhibition of Fungal Growth; detection method Absorption (OD530).
In a further test the test system is Cryptococcus neoformans. To be noted: Concentration 32 ug.mL-1; ASSAY_TEST Inhibition of Fungal Growth; detection method Resazurin; Absorption (OD600-OD570); plate type 384well; NBS; CORNING #3640. In general terms: Alamar Blue is a resazurin reagent that responds to reducing activity.

Entries with a potency or affinity are not part of this list.

For orientation: Inhibition means the change of the read-out against control, counted positive when it falls. In the case of `O=c1c2sccc2n2c(=O)n(Cc3c(F)cccc3Cl)nc2n1CCc1ccccc1`, the Inhibition was 4.07% in the test on Klebsiella pneumoniae, 1.94% with Candida albicans and -23.82% in the test with Cryptococcus neoformans.

In the case of `O=C(Cn1nc2nc(Nc3ccc(F)cc3)ccn2c1=O)Nc1ccc(F)cc1`, the results for the Inhibition with Klebsiella pneumoniae, in the test with Candida albicans and with Cryptococcus neoformans were 8.54%, 3.4% and -2.56%, respectively.

As to `Cc1ccc(C)c(NC(=O)Cn2nc3ccc(-c4ccc(C)c(C)c4)nn3c2=O)c1`, the figures for the Inhibition in the test with Klebsiella pneumoniae, in the test with Candida albicans and in the test on Cryptococcus neoformans were -9.48%, 0.94% and -3.49%, respectively.

As to `Cc1ccc(NC(=O)Cn2nc3c(SCc4ccccc4)nccn3c2=O)cc1C`, the figures for the Inhibition in the test with Klebsiella pneumoniae, with Candida albicans and in the test with Cryptococcus neoformans were 8.81%, 15.8% and -18.48%, respectively.

As to `CC(C)NC(=O)CCn1c(=O)c2cc(Cl)ccc2n2c(=O)n(CC#N)nc12`, the Inhibition is 4.55% in the test on Klebsiella pneumoniae, 6.33% in the test with Candida albicans and -24.01% in the test on Cryptococcus neoformans.

As to `Cc1cc(C)cc(Nc2nc(C)cc3nn(CC(=O)Nc4ccccc4)c(=O)n23)c1`, the Inhibition is reported as 9.53% in the test with Klebsiella pneumoniae, 4.6% with Candida albicans and -8.58% in the test with Cryptococcus neoformans.

Consider `COc1cccc(-n2ccn3c(SCC(=O)Nc4ccc(Cl)cc4)nnc3c2=O)c1`, for which the Inhibition is listed as 5.48% in the test on Klebsiella pneumoniae, 2.88% in the test with Candida albicans and -10.21% with Cryptococcus neoformans.

As for `COc1ccc(NC(=O)CSc2nnc3c(=O)n(-c4ccc(Br)cc4)ccn23)cc1`, the Inhibition is listed as 8.82% in the test with Klebsiella pneumoniae, 5.75% in the test on Candida albicans and -12.25% with Cryptococcus neoformans.

Regarding `COc1ccc(NC(=O)Cn2nc3c(N4CCCC4)nccn3c2=O)cc1`, the Inhibition with Klebsiella pneumoniae is recorded as 6.93%; with Candida albicans, 1.38%; with Cryptococcus neoformans, -6.3%.

Turning to `COc1cccc(Oc2nccn3c(=O)n(CC(=O)Nc4ccc(C)cc4Cl)nc23)c1`, the Inhibition in the test on Klebsiella pneumoniae is listed as 11.4%; in the test with Candida albicans, 4.48%; in the test with Cryptococcus neoformans, -10.48%.

Regarding `COC(=O)c1ccc(NC(=O)Cn2nc3ccc(C(=O)NCc4ccccc4)cn3c2=O)cc1`, the Inhibition with Klebsiella pneumoniae is on record as 7.68%; in the test on Candida albicans, 0.61%; in the test on Cryptococcus neoformans it was -23.41%.

These data come from ChEMBL document CHEMBL4513146, “CO-ADD screening of Karazin Kharkiv National University (Ukraine) compounds”.
